LmPK inh: qHTS Assay for Inhibitors of Leishmania Mexicana Pyruvate Kinase (LmPK) | Q27686 | purified LmPK, Kinase-Glo ATP luminescence, 1 h | Potency, µM (highest dose often 57.5 µM), without a hit: top-dose activity change, negative = inhibition, actives largely listed as inhibitors | hit rate 0.37% among 290,000; also: % is scaled to controls: 0 for no effect and ±100 for the full control effect
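Pyruvate kinase activity monitored as ATP production (luciferase luminescence). Conditions: 0.1 nM enzyme, 0.5 mM PEP, 0.1 mM ADP, 1 h, RT; normalized against uninhibited and no-enzyme wells.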
Giardia FBPA inh-1: qHTS Assay for Inhibitors of Fructose-1,6-bisphosphate Aldolase from Giardia Lamblia; A8B2U2; purified Giardia FBPA; Potency, µM (highest dose often 59.6 µM), for the others: at the highest dose activity, negative = inhibition, usual class: inhibitors; hit rate 0.71% among 290,000; also: % is scaled to controls: 0 for no effect and ±100 for the full control effect; nearly all actives have a fitted effect of over 55% in size
Target sequence (A8B2U2 whole entry, looked up): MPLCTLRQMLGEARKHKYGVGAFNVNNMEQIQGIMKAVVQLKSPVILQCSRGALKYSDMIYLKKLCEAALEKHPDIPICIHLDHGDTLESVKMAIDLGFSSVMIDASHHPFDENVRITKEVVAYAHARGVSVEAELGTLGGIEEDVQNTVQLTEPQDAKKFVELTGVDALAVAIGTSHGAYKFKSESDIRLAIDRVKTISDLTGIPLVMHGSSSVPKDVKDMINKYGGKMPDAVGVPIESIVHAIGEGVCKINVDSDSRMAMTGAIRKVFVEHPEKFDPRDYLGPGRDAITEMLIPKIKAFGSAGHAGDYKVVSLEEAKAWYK
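40 nM FBPA preincubated 10 min at RT with compound (up to 57.5 uM final), then substrate plus GAPDH/TPI/NAD/arsenate coupling and diaphorase/resazurin added. Fluorescence read after 20 min at RT, 525/598 nm.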
TbPYK inhibitor: qHTS of Trypanosoma Brucei Inhibitors; hit rate 0.12% among 410,000; Potency, µM (series often up to 76.8 µM), for inactives: top-dose activity, negative = inhibition, actives largely listed as inhibitors; pyruvate kinase (Trypanosoma brucei), Q57TT1; TbPYK enzyme, Kinase-Glo Plus ATP luminescence, 45 min; AID 624173, 2012; also: % is scaled to controls: 0 for no effect and ±100 for the full control effect; nearly all actives have a fitted effect of over 50% in size
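T. brucei PYK with substrate was exposed to pin-transferred compounds across a concentration series, then started with 130 uM ADP (final). After 45 min at room temperature, Kinase-Glo Plus luminescence was read, normalized and curve-fitted.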
AMA1 RON2 block: qHTS for Inhibitors of AMA1-RON; Towards Development of Antimalarial Drug Lead: Primary Screen; AlphaScreen AMA1-biotinylated RON2 peptide binding; Plasmodium falciparum AMA1 (3D7) - RON2 peptide interaction; Potency, µM (titrated, usually from 58.2 µM), for inactives: top-dose activity change, negative = inhibition, actives largely listed as inhibitors; hit rate 0.2% among 360,000;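 also: 0% = vehicle wells and -100% = peptide control; nearly all actives have a fitted effect of over 45% in size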
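AMA1 (3D7) with his tag at 25 nM final met compounds first, then biotinylated RON2 peptide at 25 nM; detection used donor plus acceptor beads, 10 µg/mL apiece, read by AlphaScreen after 30 min at room temperature.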
NS1 inh: qHTS Assay for Inhibitors of Influenza NS1 Protein Function; hit rate 0.4% among 270,000; Potency, µM (series often up to 46.1 µM), for the others: at the top dose activity, positive = more growth; calls by dose curve; also: actives are rising curves; nearly all actives have a fitted effect of over 50% in size
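A cell-based growth assay was used: compounds that relieve NS1-induced slow growth of budding yeast raise OD600. Assay medium was yeast nitrogen base with ammonium sulphate and -URA supplement, pH 6.0, with 2% galactose.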
Giardia growth: qHTS Assay for Inhibitors of Fructose-1,6-bisphosphate Aldolase from Giardia Lamblia: Giardia lamblia growth inhibition. shares compounds with Giardia FBPA inh-1. Giardia lamblia trophozoite growth inhibition. Potency, µM (highest dose often 57.5 µM), for inactives: at the top dose activity change, negative = inhibition, most hits filed as inhibitors. hit rate 5% among 1,500. AID 2785, 2010;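 also: trophozoites exposed to compound for 48 h at 37 °C; % is scaled to controls: 0 for no effect and ±100 for the full control effect; nearly all actives have a fitted effect of over 70% in size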
Mammalian tox: qHTS Assay for Inhibitors of Fructose-1,6-bisphosphate Aldolase from Giardia Lamblia: Mammalian cellular toxicity | mammalian cell viability counter-screen, qHTS | shares compounds with Giardia FBPA inh-1 | AID 2786, 2010 | Potency, µM (doses to about 57.5 µM), without a hit: at the highest dose viability change, negative = toxicity, hits mostly inhibitors | hit rate 4% among 1,500;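 also: Chinese hamster ovary cells used as mammalian cytotoxicity surrogate; viability measured as cellular ATP by luminescence; compound exposure lasted 48 h before reading; % is scaled to controls: 0 for no effect and ±100 for the full control effect; nearly all actives have a fitted effect of over 60% in size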
Giardia FBPA inh-2: qHTS Assay for Inhibitors of Fructose-1,6-bisphosphate Aldolase from Giardia Lamblia: Primary screen confirmation; shares compounds with Giardia FBPA inh-1; purified Giardia aldolase enzyme activity, qHTS; Potency, µM (doses to about 57.5 µM), inactives show at the highest dose activity change, negative = inhibition, most hits filed as inhibitors; hit rate 5% among 1,500; also: % is scaled to controls: 0 for no effect and ±100 for the full control effect; nearly all actives have a fitted effect of over 45% in size
Rabbit aldolase: qHTS Assay for Inhibitors of Fructose-1,6-bisphosphate Aldolase from Giardia Lamblia: Rabbit FBPA Selectivity; Potency, µM (top dose mostly 57.5 µM), without a hit: top-dose activity, negative = inhibition, hits mostly inhibitors; shares compounds with Giardia FBPA inh-1; hit rate 4% among 1,500; Rabbit muscle FBPA enzyme inhibition, selectivity counter-screen; AID 2794, 2010; also: % is scaled to controls: 0 for no effect and ±100 for the full control effect; nearly all actives have a fitted effect of over 60% in size
GAPDH coupling: qHTS Assay for Inhibitors of Fructose-1,6-bisphosphate Aldolase from Giardia Lamblia: Coupling assay counterscreen confirmation | AID 2795, 2010 | shares compounds with Giardia FBPA inh-1 | Potency, µM (series often up to 57.5 µM), inactives show at the top dose activity change, negative = inhibition, most hits filed as inhibitors | hit rate 6% among 1,500 | GAPDH coupling enzyme counterscreen, biochemical, qHTS; also: % is scaled to controls: 0 for no effect and ±100 for the full control effect; nearly all actives have a fitted effect of over 55% in size
An asterisk follows results filed as active; ? = inconclusive; nt = not tested or not shown; [ ] = another dose, or the depositor's remark. Sampled rows, rich in hits. Any-hit rate of the full collection: about 1.2%. Unless noted, calls follow the shape of the dose curve; as a rule, active = well fitted curve in the direction sought with a large enough effect; inconclusive = small, poorly fitted or top-dose-only effect, or another doubt; inactive = no such curve, though single readings can be large; an effect the other way counts as inactive or inconclusive. Potency is read from the fitted curve at half-maximal effect.

SMILES | LmPK inh | Giardia FBPA inh-1 | TbPYK inhibitor | AMA1 RON2 block | NS1 inh | Giardia growth | Mammalian tox | Giardia FBPA inh-2 | Rabbit aldolase | GAPDH coupling
O=C(NC(=S)NNC(=O)c1ccccc1O)c1ccccc1 | 2% | ? | -5% | -61% | -49% | ? | -21% | 0% | 2% | -17%
CC(C)(C)NC(=O)[C@H]1CC[C@H]2[C@@H]3CC=C4C=C(C(=O)O)CC[C@@]4(C)[C@H]3CC[C@]12C | nt | nt | 0% | nt | nt | nt | nt | nt | nt | nt
CCN(CC)S(=O)(=O)c1ccc(C)c(NC(=O)CN2CCN(Cc3ccccc3)CC2)c1 | -2% | 20µM* | 22% | -18% | 3% | -11%[10.4 µM] | -28% | 2% | -1% | 8%
Clc1ccc(SCCOCCN2CCOCC2)cc1 | 1% | 18µM* | 22% | ? | -11% | 9%[10.4 µM] | 25% | 11% | -1% | 11%
CCCCC(=O)N/N=C/c1c(O)n(-c2cccc3ccccc23)c(=O)[nH]c1=O | 2% | 16µM* | -1% | 54% | -4% | 90% | 6% | 9% | -9% | 2%
COc1ccc2[nH]cc(CCNc3ncncc3-c3cccc(C#N)c3)c2c1 | nt | 2% | nt | nt | nt | nt | nt | nt | nt | nt
Cn1c(SCC(=O)NCc2cccs2)nnc1-c1cccs1 | -5% | -18% | 4% | 1% | -16% | nt | nt | nt | nt | nt
O=C(NC(=S)Nc1cccc(C(F)(F)F)c1)c1ccc2nonc2c1 | 8% | 10µM* | -9% | 50% | -5% | 6%[10.4 µM] | -9% | 9% | 0% | 3%
COC(=O)C1=C(O)/C(=C\c2cc(C)n(-c3ccccc3F)c2C)N=C1C | -1% | 13µM* | -17% | -5% | nt | -14% | -2% | -18% | -22% | -26%
COc1ccc(N=Cc2cc(Cc3ccccc3Cl)cc([N+](=O)[O-])c2O)cc1OC | 1% | 0.56µM* | 2% | 14% | nt | 2%[10.4 µM] | 11% | ? | -21% | -26%
COC(=O)c1c(-c2ccc(OC)c(OC)c2)csc1N | 4% | 18µM* | 12% | 32% | ? | -30% | -13% | ? | -13% | -12%
CC[C@H](c1ccccc1)c1noc(CCN(CC)CC)n1 | nt | nt | 3% | nt | nt | nt | nt | nt | nt | nt
CCc1nnc2n1N(C(C)=O)C(c1ccc(C(C)(C)C)cc1)=C(C(C)=O)S2 | nt | nt | -1% | nt | nt | nt | nt | nt | nt | nt
CCN(CC)c1ccc(S(=O)(=O)N2CCOCC2)cc1NC(=O)CN1CCN(Cc2ccccc2)CC1 | -1% | 20µM* | 5% | -24% | -3% | -22% | -8% | -3% | -5% | 5%

Screening data (PubChem)
